KAT2A inh: blocks human GCN5L2 histone acetyltransferase | Q92830 | GCN5L2 HAT assay, ThioGlo1 CoA-SH fluorescence | Potency, µM (doses to about 58.9 µM), inactives show top-dose activity change, negative = inhibition, usual class: inhibitors | actives 0.21% (n = 390,000) | AID 504327; further: on the % scale 0 is the no-effect control and ±100 the full control effect
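Compounds, pin-transferred from DMSO stocks, meet 20nM GCN5L2 for 15 min before the reaction begins with H3(1-25) peptide (75uM) and acetyl-CoA (70uM). Thiol-reactive ThioGlo1 reports CoA release over 20 min at room temperature.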
PKM2 act: increases activity of human pyruvate kinase M2. purified PKM2, Kinase-Glo ATP luminescence, activation; response scale: 0% is enzyme alone, no compound. Potency, µM (top dose mostly 57.5 µM), inactives show at the highest dose activation, actives largely listed as activators. actives 0.34% (n = 260,000). AID 1631; further: on the % scale 0 is the no-effect control and ±100 the full control effect; nearly all actives have a fitted effect of over 55% in size
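Purified hPK-M2 (>95% pure) converted ADP (0.1 mM final) to ATP with 0.5 mM PEP in 50 mM imidazole pH7.2, KCl, MgCl2, Tween 20, BSA; 1 h at room temperature. ATP detected by Kinase-Glo luminescence.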
Mito fusion yeast: mitochondrial division inhibition or fusion activation. S. cerevisiae fusion-defective mutant growth rescue, CellTiterGlo 48 h. Potency, µM (titrated, usually from 46.1 µM), for inactives: at the highest dose growth rescue (activation), actives largely listed as activators. actives 0.23% (n = 320,000); further: % of control where 0% means no effect; nearly all actives have a fitted effect of over 45% in size
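Growth-rescue viability read-out: after 48 h at the non-permissive 37C in glycerol/ethanol YPEG, yeast mitochondrial fusion mutants are measured by CellTiterGlo luminescence; compounds (23 nl pinned per well) restoring growth score as division inhibitors or fusion activators.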
GLS inh: inhibitors of human glutaminase (GLS). Potency, µM (highest dose often 45.5 µM), for inactives: at the highest dose activity change, negative = inhibition, hits mostly inhibitors. GLS enzymatic activity, qHTS titration. O94925. actives 0.21% (n = 410,000). AID 624170; further: on the % scale 0 is the no-effect control and ±100 the full control effect
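Compounds were pin-transferred onto hKGA, after which L-glutamine (1 mM solution) and a detection mix of glutamate oxidase, HRP and Amplex Red were added. Initial and 30 min RT fluorescence reads were collected.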
PLK1 PBD block: PLK1 (human) polo-box domain binding inhibition; P53350; Plk1 PBD binding of FITC phosphopeptide, fluorescence polarization; Potency, µM, inactives show max response, negative = inhibition, hits mostly inhibitors; actives 2.8% (n = 360,000); further: series mostly up to about 57 µM; on the % scale 0 is the no-effect control and ±100 the full control effect; nearly all actives have a fitted effect of over 65% in size
Target sequence (P53350 whole entry, looked up, the tested form may be a part): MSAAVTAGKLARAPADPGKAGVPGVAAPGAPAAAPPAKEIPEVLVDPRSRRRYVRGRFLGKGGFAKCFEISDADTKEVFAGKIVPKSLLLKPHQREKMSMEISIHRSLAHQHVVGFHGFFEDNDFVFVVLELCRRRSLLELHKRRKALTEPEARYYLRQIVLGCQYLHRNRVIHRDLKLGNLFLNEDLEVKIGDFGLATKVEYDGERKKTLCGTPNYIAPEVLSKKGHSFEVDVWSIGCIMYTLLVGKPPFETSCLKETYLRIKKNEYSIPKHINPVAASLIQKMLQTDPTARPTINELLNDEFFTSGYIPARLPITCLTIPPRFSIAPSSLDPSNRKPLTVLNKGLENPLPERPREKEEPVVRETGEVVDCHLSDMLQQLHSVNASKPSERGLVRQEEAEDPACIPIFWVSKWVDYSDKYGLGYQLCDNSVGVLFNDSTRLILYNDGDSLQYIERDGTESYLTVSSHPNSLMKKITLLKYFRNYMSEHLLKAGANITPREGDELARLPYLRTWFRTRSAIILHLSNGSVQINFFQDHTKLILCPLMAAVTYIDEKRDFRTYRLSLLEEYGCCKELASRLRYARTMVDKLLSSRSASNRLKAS
VDR inh: blocks the human vitamin D receptor; P11473; VDR-SRC2-3 peptide fluorescence polarization, 2 h; actives 0.93% (n = 400,000); Potency, µM, for inactives: max response, negative = inhibition, actives largely listed as inhibitors; AID 504847; further: on the % scale 0 is the no-effect control and ±100 the full control effect
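Measured by FP: displacement of SRC2-3 coactivator peptide from VDR by library compounds, following a two-hour ambient incubation.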
* hit, by the source's call; ? = inconclusive; nt = no result shown. Hits are enriched below; roughly 3.4% of the tested compounds scored in any of these assays. The call rests on the fitted dose curve; in most records, active means well fitted curve in the direction sought with a large enough effect; inconclusive means small, poorly fitted or top-dose-only effect, or another doubt; inactive means no such curve, though single readings can be large; an effect the other way counts as inactive or inconclusive. Potency means the concentration at half of the fitted maximal effect.

SMILES	KAT2A inh	PKM2 act	Mito fusion yeast	GLS inh	PLK1 PBD block	VDR inh
CCOc1ccc(C(=O)NC(=S)Nc2cccnc2)cc1[N+](=O)[O-]	-7%	-8%	4%	?	6µM*	?
COC(=O)c1ccc(C)c(NC(=O)c2ccc(Cn3cc([N+](=O)[O-])cn3)o2)c1	-3%	1%	2%	9%	-13%	-7%
CCCNc1c(NS(=O)(=O)c2ccc(Br)cc2)c(=O)oc2ccccc12	1%	nt	8.9µM*	21%	-3%	15%
CCOc1ccccc1NC(=O)C(OC(=O)c1ccc(NC(=O)CC#N)cc1)c1ccccc1 (stereo not drawn)	?	nt	21%	-3%	2%	30%
O=C(O)CSc1nnc2c(n1)[nH]c1ccccc12	-9%	-31%	1%	6%	24µM*	-18%
O=[N+]([O-])c1ccc(NNC(=S)Nc2ccc(F)cc2)cc1	-1%	-35%	3%	-22%	12µM*	?
CCOC(=O)Cn1cnc2c(cnn2-c2ccc(OC)cc2)c1=O	-6%	-3%	-5%	-6%	-4%	-1%
S=P(c1ccc(N2CCOCC2)cc1N1CCOCC1)(N1CCOCC1)N1CCOCC1	9%	-1%	0%	-15%	21µM*	79µM*
Cn1c(=O)c(Oc2ccc(Cl)cc2)c(O)c2ccccc21	-14%	-6%	10µM*	7%	-9%	2%
O=C(O)c1cccc2c1C(=O)c1ccccc1-2	-5%	15%	-1%	3%	-13%	-8%
COc1ccccc1NS(=O)(=O)c1cc(NC(=O)C(C)NC(N)=O)ccc1N1CCCC1 (stereo not drawn)	-14%	nt	2%	18%	13µM*	?
Cc1cc(C)c(C#N)c(SCc2ccccc2C)n1	-6%	10%	7.1µM*	12%	-5%	8%
Cc1nc(NC(=O)C2CCCC2)sc1Cc1ccc2c(c1)OCO2	-11%	7%	?	1%	-2%	15%
CCc1ccc(CNC(=O)CCCn2c(=O)c3cccn3c3cccnc32)cc1	-5%	nt	11µM*	-3%	-9%	35%
O=C(CCN1CCCCC1)Nc1cccc(Cl)c1	-1%	-9%	-1%	-10%	27µM*	-12%
CC(=O)CC1OC(=O)C(Br)=C1NCc1ccccc1 (stereo not drawn)	16%	-2%	-8%	-10%	27µM*	?
N#Cc1c(/N=C/C=C/c2ccccc2)sc2c1CCCC2	38%	2%	-3%	?	9.5µM*	?
O=C(CC1CCCC1)Nc1cc(S(=O)(=O)N2CCOCC2)ccc1O	-26%	nt	-2%	-2%	6µM*	?
CCS(=O)(=O)c1ncc(Cl)c(C(=O)N(Cc2ccccc2)Cc2ccco2)n1	-5%	nt	nt	5%	nt	?
CN(c1cccc(NC(=O)c2ccc(N(C)S(=O)(=O)c3ccccc3)cc2)c1)S(C)(=O)=O	0%	0%	4%	?	12µM*	?
COc1nc(NCCO)nc(Nc2ccccc2F)n1	-1%	-1%	4%	45%	27µM*	3%
O=C(CCCN1C(=O)c2cccc3cccc(c23)C1=O)NCc1cccnc1	-3%	5%	17%	-2%	-16%	-10%
CCOC(=O)c1sc2nc(C(C)C)c3c(c2c1N)CCC3	-22%	-1%	13%	-7%	4%	3%
Cc1nnc(SCC(=O)N(CCC#N)c2ccc3c(c2)OCCO3)s1	-6%	nt	-1%	-3%	-2%	7%
CCCCOc1ccc(Cc2c(O)nc(SC)[nH]c2=O)cc1	-8%	0%	0%	-1%	-5%	-4%
